Whole data set: some 33,000 sequences, median “E-score (-0.5 to 0.5)” near -0.012, cut for the highest 2% near 0.27. The list comes from a sample in which the highest values are over-represented; it also holds similar and randomly drawn sequences.
Molecular target: T1, Vhr1 (UniProt P40522)
T1 sequence: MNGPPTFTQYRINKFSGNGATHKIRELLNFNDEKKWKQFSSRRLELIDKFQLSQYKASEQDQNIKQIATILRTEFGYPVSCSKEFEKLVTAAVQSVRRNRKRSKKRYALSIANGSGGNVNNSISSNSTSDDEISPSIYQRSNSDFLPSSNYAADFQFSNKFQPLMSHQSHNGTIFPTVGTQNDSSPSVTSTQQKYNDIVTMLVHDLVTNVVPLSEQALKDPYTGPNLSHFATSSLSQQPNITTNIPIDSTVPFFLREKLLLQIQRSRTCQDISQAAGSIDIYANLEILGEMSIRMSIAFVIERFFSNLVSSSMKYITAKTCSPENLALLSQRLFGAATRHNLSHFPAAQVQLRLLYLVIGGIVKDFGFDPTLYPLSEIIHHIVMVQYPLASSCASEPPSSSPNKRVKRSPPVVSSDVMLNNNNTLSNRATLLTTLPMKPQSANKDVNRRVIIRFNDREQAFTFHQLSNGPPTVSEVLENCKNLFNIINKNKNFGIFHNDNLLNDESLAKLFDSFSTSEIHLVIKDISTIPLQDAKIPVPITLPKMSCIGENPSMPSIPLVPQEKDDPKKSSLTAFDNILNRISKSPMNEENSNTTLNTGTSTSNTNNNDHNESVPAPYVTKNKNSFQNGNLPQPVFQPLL
Assay: PBM E-score (8-mer binding enrichment) (E-score (-0.5 to 0.5)); higher = stronger / more preferred TF binding
Conditions: protein concentration: 200 nM; construct: GST-full length
Outline: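 Yeast transcription factors carrying a GST tag, as full-length proteins or DNA-binding domains, were produced by PURExpress in vitro transcription/translation. About 100-200 nM protein was applied to universal all-10-mer Agilent arrays, double-stranded by primer extension on fresh or once-stripped slides. Bound protein was detected with fluorescent anti-GST, and scans were normalised with masliner. The Universal PBM Analysis Suite gave each ungapped eight-base word, pooled with its reverse complement, an E-score, a modified Wilcoxon-Mann-Whitney statistic.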

With AAATAATT as the sequence, how does the “PBM E-score” value read?
Its value is 0.0111.

For ATCTGATA, which “PBM E-score” value is on record?
The value was 0.0202.

With CCATTCGC as the sequence, how does the “PBM E-score” value read?
The value was 0.109.

For GTGCGCGA, which “PBM E-score” value is on record?
Its value is 0.0151.

GAAGGATC was tested. Which “PBM E-score” value did it give?
The value was -0.0379.

With AAGACTCA as the sequence, how does the “PBM E-score” value read?
Its value is 0.317.

ATGAGTGC was tested. Which “PBM E-score” value did it give?
Its value is 0.0758.

How did the “PBM E-score” value turn out when CGTTAGAA was run?
The value was -0.323.

How did the “PBM E-score” value turn out when CATCAACG was run?
Its value is 0.131.

ATCAGGTA was tested. Which “PBM E-score” value did it give?
The value was 0.193.

Which “PBM E-score” value does the source give for GTCACTCA here?
Its value is 0.325.

How did the “PBM E-score” value turn out when AGGTGACT was run?
Its value is 0.425.

How did the “PBM E-score” value turn out when AGTCACAT was run?
Its value is 0.402.

TAATGGCA was tested. Which “PBM E-score” value did it give?
Its value is -0.00432.

For ATGATTGC, which “PBM E-score” value is on record?
Its value is 0.345.

How did the “PBM E-score” value turn out when ATGACTGG was run?
The value was 0.298.

TATCATCA was tested. Which “PBM E-score” value did it give?
The value was 0.147.

With ATAATACA as the sequence, how does the “PBM E-score” value read?
The value was 0.277.

For CTCGACTA, which “PBM E-score” value is on record?
The value was 0.163.

AAAAGCGC was tested. Which “PBM E-score” value did it give?
Its value is -0.137.

How did the “PBM E-score” value turn out when CGACTCCC was run?
Its value is 0.321.

ATTGTGAA was tested. Which “PBM E-score” value did it give?
Its value is -0.0037.

For ATCCTACC, which “PBM E-score” value is on record?
The value was 0.0595.

CCTCACCG was tested. Which “PBM E-score” value did it give?
The value was 0.113.

With CTGTGTGA as the sequence, how does the “PBM E-score” value read?
The value was 0.306.

For CCCCATGA, which “PBM E-score” value is on record?
Its value is 0.0682.

Which “PBM E-score” value does the source give for ATGGAGTG here?
The value was -0.0367.

For AGTCATAT, which “PBM E-score” value is on record?
The value was 0.421.

For ACCTCGCA, which “PBM E-score” value is on record?
Its value is -0.0858.

How did the “PBM E-score” value turn out when ACACAGCA was run?
Its value is 0.286.

How did the “PBM E-score” value turn out when CCGGACTA was run?
The value was 0.108.

For AGACACAT, which “PBM E-score” value is on record?
The value was 0.0642.

How did the “PBM E-score” value turn out when ATATATAC was run?
Its value is 0.285.

With AGGTCACC as the sequence, how does the “PBM E-score” value read?
Its value is -0.16.

How did the “PBM E-score” value turn out when ACTGGCAC was run?
The value was -0.113.

For CAACCATC, which “PBM E-score” value is on record?
The value was 0.0512.

How did the “PBM E-score” value turn out when AAACAAGA was run?
The value was 0.121.

CGTCATTC was tested. Which “PBM E-score” value did it give?
Its value is 0.177.

For CCCGCGGG, which “PBM E-score” value is on record?
The value was 0.102.

For AACTATGA, which “PBM E-score” value is on record?
Its value is 0.22.

CACCCTCA was tested. Which “PBM E-score” value did it give?
The value was 0.0412.

How did the “PBM E-score” value turn out when ATGCCCTC was run?
Its value is -0.0196.

For CAACTCCG, which “PBM E-score” value is on record?
Its value is -0.0132.

With TATGGGCA as the sequence, how does the “PBM E-score” value read?
The value was 0.131.

For CCGCCCGG, which “PBM E-score” value is on record?
Its value is 0.0777.

How did the “PBM E-score” value turn out when CAGAGTTC was run?
Its value is -0.0458.

ACATTCAT was tested. Which “PBM E-score” value did it give?
The value was 0.0173.

CTGTCACA was tested. Which “PBM E-score” value did it give?
Its value is 0.025.

Which “PBM E-score” value does the source give for AATAAAGC here?
Its value is -0.176.

AAATCACC was tested. Which “PBM E-score” value did it give?
The value was 0.312.

How did the “PBM E-score” value turn out when CTTTCAAC was run?
Its value is -0.128.

With ATATCATA as the sequence, how does the “PBM E-score” value read?
The value was 0.216.

With ACGATGCT as the sequence, how does the “PBM E-score” value read?
The value was 0.0556.

How did the “PBM E-score” value turn out when GGTTTCTA was run?
The value was -0.122.

AGTTTGAT was tested. Which “PBM E-score” value did it give?
The value was 0.0522.

GTAGCTTA was tested. Which “PBM E-score” value did it give?
The value was 0.00186.

GGGCGTGA was tested. Which “PBM E-score” value did it give?
Its value is 0.297.

Which “PBM E-score” value does the source give for ACGCCTTG here?
The value was -0.0936.

How did the “PBM E-score” value turn out when CATGTATA was run?
The value was 0.28.

How did the “PBM E-score” value turn out when AGAATCAA was run?
Its value is 0.0929.

For ATTCACAG, which “PBM E-score” value is on record?
The value was -0.0154.

How did the “PBM E-score” value turn out when ATCCTCCC was run?
The value was -0.107.

Which “PBM E-score” value does the source give for ATGTAGCG here?
The value was -0.0682.

ATGACTAA was tested. Which “PBM E-score” value did it give?
The value was 0.42.

For ACAGCGAT, which “PBM E-score” value is on record?
Its value is -0.04.

With CGTCATTA as the sequence, how does the “PBM E-score” value read?
Its value is -0.122.

For ACGTGTTC, which “PBM E-score” value is on record?
Its value is -0.219.

How did the “PBM E-score” value turn out when AAAGAGTC was run?
Its value is 0.0469.

Which “PBM E-score” value does the source give for GAGGAAGC here?
The value was -0.151.

Which “PBM E-score” value does the source give for CGTCATAG here?
The value was -0.155.

Which “PBM E-score” value does the source give for GTGCAAAC here?
The value was -0.0932.

With ATGCTGTG as the sequence, how does the “PBM E-score” value read?
The value was 0.116.

CAAGTAAG was tested. Which “PBM E-score” value did it give?
The value was -0.123.

How did the “PBM E-score” value turn out when CTATATAC was run?
The value was 0.241.

Which “PBM E-score” value does the source give for TAGTCACA here?
The value was 0.394.

AGGCTTCC was tested. Which “PBM E-score” value did it give?
Its value is -0.119.

For ACCGAGTC, which “PBM E-score” value is on record?
The value was 0.254.

With AAATAGTC as the sequence, how does the “PBM E-score” value read?
The value was 0.0418.

Which “PBM E-score” value does the source give for GCATCACC here?
The value was -0.0259.

For ACCACAAC, which “PBM E-score” value is on record?
Its value is 0.258.

How did the “PBM E-score” value turn out when CCAATCAC was run?
The value was 0.179.

With CGTTGCCC as the sequence, how does the “PBM E-score” value read?
Its value is -0.166.

Which “PBM E-score” value does the source give for ACTCATAT here?
Its value is 0.229.

With AGTCACTA as the sequence, how does the “PBM E-score” value read?
The value was 0.366.

AATCACTA was tested. Which “PBM E-score” value did it give?
The value was 0.267.

Which “PBM E-score” value does the source give for AATGTCTC here?
The value was 0.137.

How did the “PBM E-score” value turn out when ACACACAG was run?
Its value is 0.353.

With CTGCACAA as the sequence, how does the “PBM E-score” value read?
The value was -0.0636.

ACATCGCG was tested. Which “PBM E-score” value did it give?
The value was 0.183.

GACTCGGA was tested. Which “PBM E-score” value did it give?
The value was 0.278.

CTGGGCTC was tested. Which “PBM E-score” value did it give?
Its value is -0.135.

How did the “PBM E-score” value turn out when CCACCAAA was run?
The value was 0.0455.

Which “PBM E-score” value does the source give for CTGAATCA here?
The value was 0.402.

For GGTAGTAA, which “PBM E-score” value is on record?
Its value is -0.193.

With AGTCATAC as the sequence, how does the “PBM E-score” value read?
Its value is 0.407.

How did the “PBM E-score” value turn out when AGGGCTCC was run?
Its value is -0.358.

Which “PBM E-score” value does the source give for GCTAATCA here?
Its value is 0.262.

Which “PBM E-score” value does the source give for GCCCAGAC here?
The value was -0.15.
